Data taken from PubChem BioAssay (Tox21).
Records with an inconclusive call do not appear. Values without a mark were called inactive. The source made the active and inactive calls. The call rests on the fitted dose curve; in most records, active means well fitted cell-killing curve with a large enough effect in the repeat runs; inconclusive means weak or mixed curves, or effect the other way; inactive means flat fitted curve, though single readings scatter.
On the % scale 0 is the no-effect control and ±100 the full control effect.

Assay: qHTS assay to identify small molecule antagonists of the retinoid acid receptor (RAR) signaling pathway - cell viability counter screen (AID 1159551); further: nearly all actives have a fitted effect of over 35% in size
Details: C3RL4 cells viability, ATP luminescence (CellTiter-Glo), 6 h; series mostly up to 92.4 µM
Excerpt: U.S. Tox21 Program National Center for Advancing Translational Sciences [NCATS] NIH Chemical Genomics Center [NCGC] U.S. Environmental Protection Agency [EPA] National Institutes of Environmental Health Sciences [NIEHS] National Toxicology Program [NTP] U.S. Food and Drug Administration [FDA] Tox21 Assay Overview: All-trans Retinoic acid (atRA) is the potent natural metabolite of retinol and plays an important role in normal embryonic development and maintenance of cellular phenotype in adult animals. atRA is the activating ligand for the retinoic acid receptors (RARs) which form heterodimers with retinoid X receptors (RXRs) on the retinoic acid response element (RARE). Through activation of the RAR/RXRs nuclear receptors, atRA regulates the transcription of a large number of protein-coding genes and regulatory RNAs. Intracellular levels of atRA are controlled by the retinol signaling pathway (RSP) that regulates the biosynthesis and catabolism of atRA to maintain physiological levels. Chemicals that interfere with the RSP can cause abnormal intracellular levels of atRA and therefore are potential developmental toxicants. To assess compounds for the potential adverse effect on embryonic development through interfering with retinol signaling, a cell-based RARE luciferase reporter gene assay was used. C3RL4 cell line (OARSA/CFSAN/FDA, Laurel, MD) was used to screen Tox21 10K compound library for identifying inhibitors of the RSP. Also cytotoxicity was assessed by determining the viability of cells based on the quantitation of ATP.
Tox21 Assay Protocol Summary: C3RL4 cells were seeded at 1,000/well in 4 uL of assay medium into white solid 1,536-well tissue culture plates (Greiner Bio-One North America Inc. Monroe, NC) using a Multidrop Combi (Thermo Scientific, Waltham, MA) dispenser. After incubation at 37 C and 5% CO2 for an overnight, 23 nL of compounds dissolved in DMSO, positive control or DMSO only were transferred by a Pintool station (Kalypsys, San Diego, CA). One ul of 1 uM (final concentration) of Retinol was added right after the compound addition by using a Flying Reagent Dispenser (FRD) (Aurora Discovery, San Diego, CA). After 6 hr incubation at 37 C and 5% CO2, 5 uL of CellTiter-Glo reagent (Promega Corporation, Madison, WI) was added to each assay plate using an FRD. Luminescence was quantified on a ViewLux plate reader (PerkinElmer, Waltham, MA) after 30 min incubation at room temperature.
With Nc1ccc(S(=O)(=O)Nc2ccccn2)cc1 the outcome was “inactive”. For Nc1cc(C(=O)O)ccc1Cl, the outcome was “inactive”. In the case of NC(=O)C1(N2CCCCC2)CCN(CCCC(=O)c2ccc(F)cc2)CC1, the outcome is reported as “inactive”. For NCCc1ccn[nH]1, the outcome was “inactive”. For CCS(=O)(=O)CCn1c([N+](=O)[O-])cnc1C, the outcome was “inactive”. With CCCCOC(=O)C(=O)OCCCC the outcome was “inactive”. With NS(=O)(=O)c1ccc(Cl)c(S(N)(=O)=O)c1 the outcome was “inactive”. In the case of Cc1cc(C)cc([N+](=O)[O-])c1, the outcome is reported as “inactive”. For O=S(=O)(O)c1cc(O)ccc1O, the outcome was “inactive”. For CC(C)(c1ccc(Oc2ccc3c(c2)C(=O)OC3=O)cc1)c1ccc(Oc2ccc3c(c2)C(=O)OC3=O)cc1, the outcome was “inactive”. For CCC(=O)c1ccc(O)cc1, the outcome was “inactive”. For CCOC(=O)C(=O)c1csc(NC=O)n1, the outcome was “inactive”. For C=C[Si](C)(C)O[Si](C)(C)C=C, the outcome was “inactive”. With COc1cc2c(Nc3ccc(Br)cc3F)ncnc2cc1OCC1CCN(C)CC1 the outcome was “inactive”. In the case of CCCCC/C=C/CC(=O)OC, the outcome is reported as “inactive”. For OCCCCCCCl, the outcome was “inactive”. With O=c1[nH]c(=O)c2[nH]c(=O)[nH]c2[nH]1 the activity change, negative = cytotoxicity was -0.439% [at 8.39 µM]. For CCCCOC(=O)[C@@H](C)Oc1ccc(Oc2ccc(C(F)(F)F)cn2)cc1, the outcome was “inactive”. With CN[C@@H]1[C@@H](O)[C@@H](O[C@@H]2[C@H](O)[C@H](O[C@H]3OC(CN)=CC[C@H]3N)[C@@H](N)C[C@H]2N)OCC1(C)O (stereo not given in full) the outcome was “inactive”. In the case of O=CO, the activity change, negative = cytotoxicity is reported as 2.98% [at 8.39 µM]. For O=S(=O)(O)CCO, the outcome was “inactive”. In the case of CCCOC(=O)CCCCC(=O)OCCC, the outcome is reported as “inactive”. In the case of O=[Si]=O, the outcome is reported as “inactive”. With Cc1nc(C)nc(N2C[C@@H](C)N(c3ccnc([C@@H](C)O)n3)[C@@H](C)C2)n1 the outcome was “inactive”. In the case of NS(=O)(=O)c1ccccc1OC(F)(F)F, the outcome is reported as “inactive”. In the case of Cc1ccccc1N1CCN(CCc2nnc3n2CCCC3)CC1, the outcome is reported as “inactive”. For CCC(C)N (stereo not given), the outcome was “inactive”. With N#CCCOCCOCCC#N the outcome was “inactive”. With Cc1nc2ccccc2c(=O)o1 the outcome was “inactive”. In the case of COCCOCCOCCOC, the outcome is reported as “inactive”. For O=C1OC(=O)c2ccccc21, the outcome was “inactive”. With CN(C)CCOCCN(C)CCO the outcome was “inactive”. With Oc1ccccc1Cc1ccccc1O the outcome was “inactive”. With CCCCCCCCCCCCCCCC(=O)NCCO the outcome was “inactive”. For Cc1c(C(C)C)c(=O)n(-c2ccccc2)n1C, the outcome was “inactive”. For CCCCC[Si](OCC)(OCC)OCC, the outcome was “inactive”. For C[Si]1(C)N[Si](C)(C)N[Si](C)(C)N1, the outcome was “inactive”. In the case of FC(F)(F)c1ccc(Cl)cc1Cl, the outcome is reported as “inactive”. With O=C(O)C(=O)Nc1cccc(-c2nn[nH]n2)c1 the outcome was “inactive”. In the case of CC1CCC(C(C)(C)S)C(=O)C1 (stereo not given), the outcome is reported as “inactive”.
